Measurements as given in the supplement of paper PMC9588786.
Counter-ions that a name gives are not always drawn. ± gives the standard deviation of the averaged measurements.

test system: HT-1080; assay: relative cell viability with RSL3 co-treatment (fraction of control); higher = stronger protection from RSL3-induced ferroptosis (higher viability); details: 10 µM
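Further: viability read as CCK-8 absorbance at 450 nm in cells co-exposed to the GPX4 inhibitor RSL3, relative to a 0.01% DMSO vehicle control.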

Structure (SMILES)	relative cell viability
NC(=O)c1ncn([C@@H]2O[C@H](CO)[C@@H](O)[C@H]2O)c1N [AICAR (Acadesine)]	1.03 ± 0.011
Oc1cccc(-c2nc(N3CCOCC3)c3oc4ncccc4c3n2)c1	0.75 ± 0.044
O=C1NC(=O)/C(=C/c2cccc(C(F)(F)F)c2)S1	0.807 ± 0.015
COc1cc(F)c(F)c(Nc2ccc(I)cc2F)c1NS(=O)(=O)C1(C[C@H](O)CO)CC1 [Refametinib (RDEA119, Bay 86-9766)]	0.92 ± 0.01
Cc1cc(Nc2cc(CN3CCOCC3)c3nc(C)c(Cc4ccc(Cl)cc4F)n3n2)n[nH]1	0.383 ± 0.095
COc1cc2nccc(Oc3ccc(NC(=O)C4(C(=O)Nc5ccc(F)cc5)CC4)cc3)c2cc1OC [Cabozantinib malate (XL184)]	0.8 ± 0.017
COc1cc(Nc2ncc(F)c(Nc3ccc4c(n3)NC(=O)C(C)(C)O4)n2)cc(OC)c1OC	0.88 ± 0.095
O=C(Cc1ccc(-c2ccc(OCCN3CCOCC3)cc2)cn1)NCc1ccccc1	0.627 ± 0.16
CNS(=O)(=O)C[C@H]1CC[C@H](N(C)c2[nH]cnc3nccc2-3)CC1 [Oclacitinib]	0.927 ± 0.075
CO[C@H]1C[C@@H]2CC[C@@H](C)[C@@](O)(O2)C(=O)C(=O)N2CCCC[C@H]2C(=O)O[C@H]([C@H](C)C[C@@H]2CC[C@@H](OC(=O)C(C)(CO)CO)[C@H](OC)C2)CC(=O)[C@H](C)/C=C(\C)[C@@H](O)[C@@H](OC)C(=O)[C@H](C)C[C@H](C)/C=C/C=C/C=C/1C	0.367 ± 0.11
CC[C@H](CO)Nc1nc(NCc2ccccc2)c2ncn(C(C)C)c2n1 [Roscovitine (Seliciclib,CYC202)]	0.793 ± 0.12
CCCCCCCCc1ccc(CCC(N)(CO)CO)cc1 [Fingolimod (FTY720) HCl]	0.253 ± 0.1
CN1CC[C@H](c2c(O)cc(O)c3c(=O)cc(-c4ccccc4Cl)oc23)[C@H](O)C1 [Flavopiridol HCl]	0.763 ± 0.17
C[C@@H](N)[C@H]1CC[C@H](C(=O)Nc2ccncc2)CC1	0.843 ± 0.032
COCCOc1ccc2c(c1)ncn2-c1ccc2cccc(N3CCC(N)CC3)c2n1	0.82 ± 0.056
CNC(=O)CN1CCC(Oc2cc3c(Nc4cccc(Cl)c4F)ncnc3cc2OC)CC1 [Sapitinib (AZD8931)]	0.56 ± 0.095
O=S(=O)(NCCNC/C=C/c1ccc(Br)cc1)c1cccc2cnccc12	0.577 ± 0.045
COc1ccc(-c2nc(N3CCOCC3)c3sc(CN(C)c4ncc(C(=O)NO)cn4)cc3n2)cn1	0.577 ± 0.15
Nc1nc(Nc2ccc(S(N)(=O)=O)cc2)nn1C(=O)c1c(F)cccc1F	0.53 ± 0.095
Cc1c(CN2CCN(C(=O)[C@H](C)O)CC2)sc2c(N3CCOCC3)nc(-c3cnc(N)nc3)nc12 [Apitolisib (GDC-0980, RG7422)]	0.47 ± 0.09

Structure (SMILES)	relative cell viability
COc1nccc(-c2c(-c3ccc(F)cc3)ncn2C2CCC(O)CC2)n1 (centres undefined)	0.667 ± 0.16
CO[C@H]1C[C@@H]2CC[C@@H](C)[C@@](O)(O2)C(=O)C(=O)N2CCCC[C@H]2C(=O)O[C@H]([C@H](C)C[C@@H]2CC[C@H](n3cnnn3)[C@H](OC)C2)CC(=O)[C@H](C)/C=C(\C)[C@@H](O)[C@@H](OC)C(=O)[C@H](C)C[C@H](C)/C=C/C=C/C=C/1C [Zotarolimus(ABT-578)]	0.607 ± 0.16
Nc1ccc(-c2ccc3ncc4ccc(=O)n(-c5cccc(C(F)(F)F)c5)c4c3c2)cn1 [Torin 2]	0.687 ± 0.047
COc1ccc(-c2cc3c(C)nc(N)nc3n([C@H]3CC[C@H](OCCO)CC3)c2=O)cn1	0.597 ± 0.16
Cc1cc(CS(=O)(=O)c2ccccc2)cc(OCc2ccc(CN3CCC[C@@H]3CO)cc2)c1	0.723 ± 0.12
C1=N/C2=N/c3ccc(OCCN4CCCC4)c(c3)COC/C=C/COCc3cccc(c3)C(=C1)N2 [Pacritinib (SB1518)]	0.467 ± 0.096
S=C(NCc1ccc2c(c1)OCO2)N1CCN(c2ncnc3c2oc2ccccc23)CC1 [Amuvatinib (MP-470)]	0.55 ± 0.072
CC(C)CC(=O)Nc1n[nH]c2c1CN(C(=O)C1CCN(C)CC1)C2(C)C	0.78 ± 0.069
CCN1CCN(Cc2ccc(Nc3ncc(F)c(-c4cc(F)c5nc(C)n(C(C)C)c5c4)n3)nc2)CC1	0.42 ± 0.026
CC(C)(CCCCCC(O)CCCCCC(C)(C)C(=O)O)C(=O)O	0.843 ± 0.078
C#Cc1cccc(Nc2ncnc3cc4c(cc23)OCCOCCOCCO4)c1 [Icotinib]	0.64 ± 0.075
CCn1c(N)c(C(=O)NC)c(=O)c2ccc(C#CC(C)(O)COC)nc21 (centres undefined)	0.89 ± 0.16
CC(C)CCN1c2nc(Nc3cc(F)c(O)c(F)c3)ncc2N(C)C(=O)C1C (centres undefined)	0.717 ± 0.14
O=C(/C=C/c1ccc(O)c(O)c1)c1ccc(O)cc1O [Butein]	0.74 ± 0.075
Cc1cc2c(F)c(Oc3ncnn4cc(OC[C@@H](C)O)c(C)c34)ccc2[nH]1	0.753 ± 0.078
Nc1nc(N)c(N=O)c(OCC2CCCCC2)n1	0.82 ± 0.01
Cc1cnc(NC(=O)Nc2cc(Br)c(C)cc2OC[C@@H]2CNCCO2)cn1	0.447 ± 0.17
CNC(=O)c1ccccc1Sc1ccc2c(/C=C/c3ccccn3)n[nH]c2c1 [Axitinib]	0.63 ± 0.22
O=c1ccc2ccc(O)c(O)c2o1 [Daphnetin]	0.85 ± 0.017
